Experimental data taken from PubChem BioAssay (NCATS).
Results filed as inconclusive are left out. Active and inactive are the calls of the source. Calls come from the whole dose curve; as a rule, active = well fitted curve in the direction sought with a large enough effect; inconclusive = small, poorly fitted or top-dose-only effect, or another doubt; inactive = no such curve, though single readings can be large; an effect the other way counts as inactive or inconclusive.

Assays:
[1] = qHTS of pediatric cancer cell lines to identify multiple opportunities for drug repurposing: Primary screen for TC32 cells (AID 1347089); note: nearly all actives have a fitted effect of over 60% in size
How it was run: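 In the primary qHTS, MIPE compounds were tested at 11 concentrations (0.78 nM to 46 µM) and NPC compounds at 8 (0.59 nM to 46 µM) on TC32 cells for 48 h. CellTiter-Glo luminescence gave viability.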

[2] = qHTS of pediatric cancer cell lines to identify multiple opportunities for drug repurposing: Primary screen for DAOY cells (AID 1347090); note: nearly all actives have a fitted effect of over 55% in size
How it was run: (§1)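 Cell viability, CellTiter-Glo luminescence; 500-1,000 cells/well, 8- or 11-point titration, 48 h compound exposure at 37 degrees C, 5% CO2. Controls: DMSO neutral, bortezomib 2.3 µM final as positive.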

[3] = qHTS of pediatric cancer cell lines to identify multiple opportunities for drug repurposing: Primary screen for NB-EBc1 cells (AID 1347095)
How it was run: (§2)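 ATP-based luminescence (CellTiter-Glo) quantifies viability after a 48-hour exposure. Compounds are dosed across 8 or 11 final concentrations; DMSO and 2.3 µM bortezomib serve as controls.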

[4] = qHTS of pediatric cancer cell lines to identify multiple opportunities for drug repurposing: Primary screen for Saos-2 cells (AID 1347097); note: nearly all actives have a fitted effect of over 40% in size
How it was run: as §2

[5] = qHTS of pediatric cancer cell lines to identify multiple opportunities for drug repurposing: Primary screen for LAN-5 cells (AID 1347100)
How it was run: (§3)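 Cells (500-1,000/well) rested 5 h, then received compounds for 48 h; metabolically active cells were measured by CellTiter-Glo luminescence. Final concentrations spanned up to 46 µM (MIPE, 11-point) or 0.59 nM-46 µM (NPC, 8-point) in primary screens, 11-point in follow-ups.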

[6] = qHTS of pediatric cancer cell lines to identify multiple opportunities for drug repurposing: Primary screen for Rh18 cells (AID 1347102); note: nearly all actives have a fitted effect of over 65% in size
How it was run: as §3

[7] = qHTS of pediatric cancer cell lines to identify multiple opportunities for drug repurposing: Primary screen for OHS-50 cells (AID 1347103); note: nearly all actives have a fitted effect of over 40% in size
How it was run: as §3

[8] = qHTS of pediatric cancer cell lines to identify multiple opportunities for drug repurposing: Primary screen for SJ-GBM2 cells (AID 1347091)
How it was run: as §1

[9] = qHTS of pediatric cancer cell lines to identify multiple opportunities for drug repurposing: Primary screen for U-2 OS cells (AID 1347096); note: nearly all actives have a fitted effect of over 50% in size
How it was run: as §3

[10] = qHTS of pediatric cancer cell lines to identify multiple opportunities for drug repurposing: Primary screen for RD cells (AID 1347104); note: nearly all actives have a fitted effect of over 55% in size
How it was run: as §2

[11] = qHTS of pediatric cancer cell lines to identify multiple opportunities for drug repurposing: Primary screen for MG 63 (6-TG R) cells (AID 1347105); note: nearly all actives have a fitted effect of over 50% in size
How it was run: as §2

[12] = qHTS of pediatric cancer cell lines to identify multiple opportunities for drug repurposing: Primary screen for A673 cells (AID 1347092); note: nearly all actives have a fitted effect of over 45% in size
How it was run: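 48 h compound exposure, A673, 500-1,000 cells/well, 37 degrees C/5% CO2. MIPE: 11-point, 0.78 nM-46 µM; NPC: 8-point, 0.59 nM-46 µM (final). Readout CellTiter-Glo luminescence after 15 min RT.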

[13] = qHTS of pediatric cancer cell lines to identify multiple opportunities for drug repurposing: Primary screen for SK-N-MC cells (AID 1347093)
How it was run: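 Metabolically active cells were quantified by ATP-dependent luminescence (CellTiter-Glo, 15 min at room temperature) following 48 h treatment. Cells had been plated at 500-1,000 per well and settled for 5 h beforehand.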

[14] = qHTS of pediatric cancer cell lines to identify multiple opportunities for drug repurposing: Primary screen for NB1643 cells (AID 1347099); note: nearly all actives have a fitted effect of over 50% in size
How it was run: as §2

[15] = qHTS of pediatric cancer cell lines to identify multiple opportunities for drug repurposing: Primary screen for BT-12 cells (AID 1347101); note: nearly all actives have a fitted effect of over 25% in size
How it was run: as §3

[16] = qHTS of pediatric cancer cell lines to identify multiple opportunities for drug repurposing: Primary screen for BT-37 cells (AID 1347094)
How it was run: as §2

[17] = qHTS of pediatric cancer cell lines to identify multiple opportunities for drug repurposing: Primary screen for SK-N-SH cells (AID 1347098); note: nearly all actives have a fitted effect of over 65% in size
How it was run: as §3

Measured: Potency
Potency is the fitted concentration of half-maximal effect.

Cc1ccc([C@@H]2O[C@H](CO)[C@@H](O)[C@H](O)[C@@H]2O)cc1Cc1ccc(-c2ccc(F)cc2)s1
inactive: [1] | [2] | [3] | [5] | [6]
active: [4] 14.8 µM | [7] 34.3 µM

CC[C@H]1OC(=O)[C@H](C)C(=O)[C@H](C)[C@@H](O[C@H]2O[C@H](C)C[C@H](N(C)C)[C@@H]2O)[C@](C)(OC)C[C@@H](C)C(=O)[C@H](C)[C@H]2N(CCCCn3cnc(-c4cccnc4)c3)C(=O)O[C@]12C
inactive: [1] | [2] | [8] | [3] | [9] | [4] | [7]

COc1ccc2cc(-c3nc(-c4ccc(S(C)=O)cc4)[nH]c3-c3ccncc3)ccc2c1 (stereo not drawn)
inactive: [1] | [2] | [9] | [4] | [6] | [7] | [10] | [11]
active: [8] 14.8 µM

Nc1ncnc2c1nc(Cl)n2[C@@H]1O[C@H](CO)[C@@H](O)[C@@H]1O
inactive: [1] | [3] | [4] | [15]
active: [8] 11.8 µM | [12] 23.5 µM | [13] 26.4 µM | [14] 16.6 µM | [7] 15.3 µM | [10] 29.6 µM | [11] 29.6 µM

CCc1ccc(OCc2ccccc2C(=O)Nc2ccc3nc(C)cc(N)c3c2)cc1
active: [1] 20.8 µM | [2] 11.8 µM | [12] 2.96 µM | [13] 5.9 µM | [16] 8.63 µM | [9] 7.43 µM | [4] 14.8 µM | [17] 12.1 µM | [14] 8.33 µM | [5] 8.33 µM | [15] 9.68 µM | [6] 8.33 µM | [7] 3.43 µM | [10] 5.9 µM | [11] 7.43 µM

CC1CCC(C(=O)N(c2cc(C#CC(C)(C)C)sc2C(=O)O)C2CCC(O)CC2)CC1 (stereo not drawn)
inactive: [1] | [8] | [12] | [9] | [17] | [5] | [6] | [11]
active: [14] 20.9 µM

O=c1c(-c2ccc(O)cc2)coc2cc(O)ccc12
inactive: [1] | [2] | [8] | [16] | [3] | [9] | [4] | [14] | [5] | [7] | [10] | [11]

COc1cc(Nc2ncc(F)c(Nc3ccc4c(n3)NC(=O)C(C)(C)O4)n2)cc(OC)c1OC
inactive: [1] | [16] | [9] | [17] | [15]
active: [8] 3.72 µM | [12] 14.8 µM | [13] 0.418 µM | [3] 4.18 µM | [4] 0.935 µM | [7] 0.544 µM

CC(C)OC(=O)C(C)(C)Oc1ccc(C(=O)c2ccc(Cl)cc2)cc1
inactive: [1] | [2] | [12] | [9] | [4] | [17] | [5] | [6] | [10] | [11]
active: [13] 20.9 µM

O=C(NOCC(O)CO)c1cc(Br)c(F)c(F)c1Nc1ccc(I)cc1F (stereo not drawn)
inactive: [1] | [16] | [5] | [6]
active: [2] 14.8 µM | [12] 9.35 µM | [13] 0.132 µM | [17] 0.341 µM | [10] 0.148 µM | [11] 11.8 µM

CS(=O)c1ccc(-c2nc(-c3ccc(F)cc3)c(-c3ccncc3)[nH]2)cc1 (stereo not drawn)
active: [12] 34 µM | [13] 8.55 µM | [16] 17.7 µM | [4] 10.8 µM | [15] 44.4 µM | [7] 44.4 µM | [10] 42.9 µM
inactive: [1] | [2] | [9] | [6] | [11]

CC(C)(C)Cn1c(N)nc2ccc(-c3[nH]c(C(C)(C)C)nc3-c3ccc(F)cc3)nc21
active: [1] 29.4 µM | [2] 23.5 µM | [12] 18.7 µM | [16] 24.3 µM | [14] 11.8 µM | [15] 27.3 µM | [7] 30.6 µM | [10] 20.9 µM
inactive: [3] | [9] | [4] | [5]

CCc1ccc(C=C2SC(=S)NC2=O)cc1
inactive: [1] | [2] | [13] | [16] | [9] | [17] | [5] | [15] | [6] | [10] | [11]
active: [14] 23.5 µM

COC(=O)N[C@H](C(=O)N1CCC[C@@H]1c1ncc(-c2ccc(-c3ccc(-c4cnc([C@@H]5CCCN5C(=O)[C@@H](NC(=O)OC)C(C)C)[nH]4)cc3)cc2)[nH]1)C(C)C
active: [8] 23.5 µM | [3] 26.4 µM | [4] 18.7 µM | [5] 26.4 µM | [15] 34.3 µM | [6] 23.5 µM | [10] 33.2 µM
inactive: [1] | [17]

CCS(=O)(=O)N1CC(CC#N)(n2cc(-c3ncnc4[nH]ccc34)cn2)C1
inactive: [1] | [9] | [4] | [15]
active: [12] 14.8 µM | [17] 13.6 µM | [14] 11.8 µM | [5] 20.9 µM

Cc1cccc(Nc2nc(-c3ccncc3)cs2)c1
active: [8] 16.6 µM | [7] 21.7 µM
inactive: [1] | [13] | [9] | [4] | [17] | [6] | [11]

COC(=O)C1=CO[C@@H](O)[C@@H]2C(CO)=CC[C@@H]12
inactive: [1] | [16] | [9] | [4] | [10]
active: [13] 29.6 µM | [5] 20.9 µM

O=c1cc(-c2cccc3c2Sc2ccccc2S3)oc(N2CCOCC2)c1
inactive: [1] | [8] | [16] | [3] | [9] | [5]
active: [13] 18.7 µM

C=CCc1ccc(O)c(-c2ccc(O)c(CC=C)c2)c1
active: [12] 23.5 µM | [13] 23.5 µM | [4] 18.7 µM | [7] 24.3 µM | [11] 18.7 µM
inactive: [1] | [3] | [9] | [6]

CC[C@]1(O)C[C@@H]2CN(CCc3c([nH]c4ccccc34)[C@@](C(=O)OC)(c3cc4c(cc3OC)N(C=O)[C@@H]3C45CCN4CC=C[C@](CC)([C@H]45)[C@@H](OC(C)=O)[C@]3(O)C(=O)OC)C2)C1 (stereo partly drawn)
active: [12] 11.8 µM | [13] 20.9 µM
inactive: [1] | [16] | [9] | [4] | [5] | [7] | [11]

Cc1c(NC(=O)c2ccc(C(C)(C)C)cc2)cccc1-c1cn(C)c(=O)c(Nc2ccc(C(=O)N3CCOCC3)cc2)n1
active: [13] 18.7 µM | [3] 18.7 µM | [4] 18.7 µM | [7] 24.3 µM
inactive: [1] | [11]

NC(=O)c1cccc2[nH]c(-c3ccc([C@H]4CCCN4)cc3F)nc12
active: [12] 11.8 µM | [3] 18.7 µM
inactive: [2] | [8] | [9] | [4] | [15] | [6] | [10]

O=C1NC(=O)C(=Cc2ccc(-c3ccc(F)cc3)o2)S1
inactive: [1] | [9] | [5]
active: [14] 18.7 µM

NC(CO)(CO)CCc1ccc(Sc2cccc(OCc3ccccc3)c2)cc1Cl
active: [2] 23.5 µM | [8] 18.7 µM | [12] 14.8 µM | [13] 2.64 µM | [16] 19.3 µM | [3] 1.87 µM | [4] 29.6 µM | [17] 19.2 µM | [14] 16.6 µM | [15] 30.6 µM | [7] 27.3 µM | [10] 33.2 µM | [11] 29.6 µM

CC/C(=C(\c1ccccc1)c1ccc(OCCN(C)C)cc1)c1ccccc1
inactive: [2] | [11]
active: [13] 16.8 µM | [4] 21.1 µM | [17] 24.4 µM | [15] 27.6 µM | [7] 17.4 µM

O=C(NCc1ccncc1)C12C[C@H]3C[C@@H](C1)CC(c1ccc(Cl)cc1)(C3)C2
inactive: [1] | [6]
active: [13] 0.526 µM | [3] 18.7 µM | [4] 11.8 µM | [7] 19.3 µM | [10] 10.5 µM

CNC(=O)c1ccccc1Sc1ccc2c(C=Cc3ccccn3)n[nH]c2c1
inactive: [9]
active: [8] 2.96 µM | [13] 3.32 µM | [4] 14.8 µM | [14] 16.6 µM | [6] 14.8 µM | [7] 21.7 µM

COc1ccc(Cc2ccc(NC(N)=O)cc2)cc1-c1cccc(Cl)c1
inactive: [1] | [3] | [9] | [4] | [15] | [6] | [10] | [11]
active: [13] 18.7 µM

Nc1nc(F)nc2c1ncn2[C@@H]1O[C@H](COP(=O)(O)O)[C@@H](O)[C@H]1O
active: [2] 4.69 µM | [8] 0.662 µM | [12] 14.8 µM | [13] 0.264 µM | [16] 15.3 µM | [3] 0.935 µM | [4] 0.743 µM | [14] 16.6 µM | [7] 0.485 µM | [11] 0.469 µM
inactive: [9] | [6]

OC[C@H]1O[C@@H](Oc2cc(O)cc(C=Cc3ccc(O)cc3)c2)[C@H](O)[C@@H](O)[C@H]1O
active: [12] 9.35 µM
inactive: [1] | [3] | [9] | [4] | [14] | [5] | [15] | [6] | [10] | [11]

CO[C@H]1C[C@@H]2CC[C@@H](C)[C@@](O)(O2)C(=O)C(=O)N2CCCC[C@@H]2C(=O)O[C@H]([C@H](C)C[C@@H]2CC[C@H](OC(=O)C(C)(CO)CO)[C@H](OC)C2)CC(=O)[C@H](C)C=C(C)[C@@H](O)[C@@H](OC)C(=O)[C@H](C)C[C@H](C)C=CC=CC=C1C
inactive: [17]
active: [8] 11.8 µM | [16] 30.6 µM | [3] 9.35 µM | [4] 16.6 µM | [5] 20.9 µM | [6] 29.6 µM
